Source: PubChem
FLuc modulator: qHTS profiling assay for firefly luciferase inhibitor/activator using purifed enzyme and Km concentrations of substrates (counterscreen for miR-21 project). AID 588342, 2011. 360,000 compounds, 6.9% hits. Potency, µM (titrated, usually from 57.5 µM), hits mostly inhibitors. purified FLuc, Km substrates, luminescence inhibition; also: nearly all actives have a fitted effect of over 55% in size
Target sequence (P08659 whole entry, looked up): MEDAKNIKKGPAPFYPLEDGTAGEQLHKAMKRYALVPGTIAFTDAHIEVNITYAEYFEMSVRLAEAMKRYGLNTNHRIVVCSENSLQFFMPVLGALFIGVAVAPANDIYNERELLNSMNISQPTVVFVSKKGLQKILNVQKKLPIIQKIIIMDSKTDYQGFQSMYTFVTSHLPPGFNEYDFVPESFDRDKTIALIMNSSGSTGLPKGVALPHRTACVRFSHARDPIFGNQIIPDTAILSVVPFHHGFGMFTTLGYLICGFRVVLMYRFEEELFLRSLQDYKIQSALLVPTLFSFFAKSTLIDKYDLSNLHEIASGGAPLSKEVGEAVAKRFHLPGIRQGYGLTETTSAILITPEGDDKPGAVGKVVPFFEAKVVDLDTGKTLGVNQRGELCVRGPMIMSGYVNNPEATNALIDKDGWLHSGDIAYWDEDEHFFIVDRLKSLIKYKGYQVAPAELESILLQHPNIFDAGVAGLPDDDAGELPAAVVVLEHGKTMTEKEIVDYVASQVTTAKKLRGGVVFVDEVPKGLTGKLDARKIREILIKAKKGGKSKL
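Biochemical qHTS of compounds, final roughly 60 µM downward over six points, against 10 nM purified firefly luciferase using Km concentrations of substrates (10 uM D-luciferin, 10 uM ATP) in Tris acetate pH 7.5 buffer; luminescence output.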
Rab9 prom act: qHTS Assay for Rab9 Promoter Activators; Huh7 Rab9 promoter-luciferase reporter, luminescence, 24 h; Potency, µM (top dose mostly 9.22 µM), actives largely listed as activators; 320,000 compounds, 2.8% hits; AID 485297, 2010; also: nearly all actives have a fitted effect of over 60% in size
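Huh7 cells stably carrying Rab9 promoter–luciferase reporter, plated 1500 cells/well, compound added after 2 h and incubated 24 h at 37 °C; luciferase luminescence then read after 10 min with detection reagent.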
SMN2 splice up: qHTS Assay for Enhancers of SMN2 Splice Variant Expression; HEK293 SMN2-luciferase splicing reporter, luminescence, 30-36 h; Potency, µM (series often up to 46.1 µM), actives largely listed as activators; 210,000 compounds, 2.8% hits; AID 1458, 2008; also: nearly all actives have a fitted effect of over 55% in size
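HEK293 cells carry an SMN2 […]–luciferase reporter in which exon 7 inclusion puts luciferase in frame. Cells were plated 10-12 h before compound addition, then incubated 30-36 h at 37C. ONE-Glo luminescence was read; sodium butyrate at 4.5 mM final served as control.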
ELG1 genotoxic: qHTS screen for small molecules that induce genotoxicity in human embryonic kidney (HEK293T) cells expressing luciferase-tagged ELG1 | HEK293T ELG1-luciferase reporter, luminescence, 16 h | Potency, µM (top dose mostly 46 µM), actives largely listed as activators | 330,000 compounds, 1.3% hits; also: nearly all actives have a fitted effect of over 60% in size
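Reporter readout depends on ELG1 protein level, which increases with genetic stress. After 16 hr compound exposure at 37 °C, luciferase activity was quantified using ONE-Glo.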
NPC1 prom act: qHTS Assay for NPC1 Promoter Activators; Potency, µM (doses to about 9.22 µM), hits mostly activators; Huh7 NPC1 promoter luciferase reporter, 24 h; 320,000 compounds, 2.4% hits; also: nearly all actives have a fitted effect of over 60% in size
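Huh7 cells stably carrying NPC1 promoter–luciferase, plated in Opti-MEM with 10% FBS for 2 h, were exposed to compound in DMSO for 24 h at 37 °C; luciferase reagent was added for 10 min and luminescence read.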
ELG1 DNA repair: qHTS screen for small molecules that inhibit ELG1-dependent DNA repair in human embryonic kidney (HEK293T) cells expressing luciferase-tagged ELG1. HEK293T ELG1-luciferase reporter, luminescence, 16 h; DNA damage induced by 5-fluorouridine. Potency, µM (titrated, usually from 46.1 µM), hits mostly inhibitors. 330,000 compounds, 2.3% hits. AID 504467, 2011; also: nearly all actives have a fitted effect of over 55% in size
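Cells (2,000 per well) received 5-fluorouridine plus test compound or DMSO and were incubated 16 hr at 37 °C, 5% CO2. Luciferase activity was read by luminescence 30 min after ONE-Glo addition; signal suppression marked inhibition of damage-induced ELG1 function.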
Of the large screens only hits and unclear results are named; the others gave an inactive call. Only some compounds are listed: those with a hit (about 9.4% of all), similar ones and a draw of the others. Calls follow the shape of the dose curve; as a rule, active = well fitted curve in the direction sought with a large enough effect; inconclusive = small, poorly fitted or top-dose-only effect, or another doubt; inactive = no such curve, though single readings can be large; an effect the other way counts as inactive or inconclusive.

COc1ccc(CCn2c(C)nc3ccccc3c2=O)cc1OC	ELG1 DNA repair inconclusive
CN(c1cccc(NC(=O)c2ccc(C(C)(C)C)cc2)c1)S(C)(=O)=O	FLuc modulator 0.477µM, Rab9 prom act inconclusive, ELG1 DNA repair inconclusive (no result: SMN2 splice up)
c1ccc(-c2cc(-c3nnc4n3N=C(c3ccc5ccccc5c3)CS4)[nH]n2)cc1	FLuc modulator inconclusive, SMN2 splice up 11.2µM, ELG1 genotoxic inconclusive, ELG1 DNA repair inconclusive
CC1(C)[C@@H]2CC[C@@]1(C)C(=O)C2	none (no result: FLuc modulator, Rab9 prom act, ELG1 genotoxic, NPC1 prom act, ELG1 DNA repair)
Cc1ccc(-n2c(SCC(=O)N3CC(=O)Nc4ccccc43)nc3ccccc3c2=O)cc1	ELG1 DNA repair 18.4µM (no result: SMN2 splice up)
Cc1cnc(C(=O)Nc2ccc(F)c(F)c2)cn1	FLuc modulator inconclusive, Rab9 prom act 2.51µM, SMN2 splice up 12.6µM, ELG1 genotoxic 16.4µM, NPC1 prom act inconclusive, ELG1 DNA repair inconclusive
CC(C)(C)CC(=O)Nc1nnc(C(F)(F)F)s1	none
CCOC(=O)C1CCCN(C(=O)Cn2ncc3c(C)n(Cc4ccccc4Cl)c(C)c3c2=O)C1 (stereo not drawn)	none (no result: Rab9 prom act, ELG1 genotoxic, NPC1 prom act, ELG1 DNA repair)
CC(C)COc1ccccc1C1CC(=O)Nc2cc3c(cc21)OCO3 (stereo not drawn)	none (no result: Rab9 prom act, ELG1 genotoxic, NPC1 prom act, ELG1 DNA repair)
COc1cc(NC(=O)c2ccc(Cl)cc2)c(OC)cc1NC(=O)CN1CCOCC1	FLuc modulator inconclusive, ELG1 DNA repair inconclusive
CC(C)Oc1ccc(CNC(=O)c2cccc(NC(=O)c3nsc4ccccc34)c2)cc1	FLuc modulator 9.53µM (no result: Rab9 prom act, SMN2 splice up, ELG1 genotoxic, NPC1 prom act, ELG1 DNA repair)
COC(=O)c1ccc(NC(=O)CCn2cnnn2)cc1	none (no result: Rab9 prom act, SMN2 splice up, ELG1 genotoxic, NPC1 prom act, ELG1 DNA repair)
O=C(NC(=S)Nc1cccc(NC(=S)NC(=O)c2ccco2)n1)c1ccco1	none
O=C(Nc1ccc2oc(-c3ccccc3)nc2c1)C1CCCO1 (stereo not drawn)	FLuc modulator 7.6µM, Rab9 prom act 2.8µM, SMN2 splice up 11µM, ELG1 genotoxic 18µM, NPC1 prom act 2.2µM, ELG1 DNA repair inconclusive
CC(C)(C)c1ccc(C(=O)NCCC(=O)Nc2cc(Cl)ccc2N2CCOCC2)cc1	FLuc modulator 21µM (no result: SMN2 splice up)
CCC(=O)N1CCc2cc(S(=O)(=O)NCCC(=O)NCc3ccc(C)cc3)ccc21	none (no result: Rab9 prom act, ELG1 genotoxic, NPC1 prom act, ELG1 DNA repair)
CC(C)(C)c1ccc(NC(=O)CSc2nnc3scc(-c4ccccc4)n23)cc1	none (no result: Rab9 prom act, ELG1 genotoxic, NPC1 prom act, ELG1 DNA repair)
CCN(Cc1nc(-c2ccc(OC)c(OC)c2)no1)S(=O)(=O)c1ccc(OC)cc1	none (no result: Rab9 prom act, ELG1 genotoxic, NPC1 prom act, ELG1 DNA repair)
CSc1nc2ccc3nc(NC(=O)c4cccs4)sc3c2s1	FLuc modulator 2.1µM, Rab9 prom act 4µM, ELG1 genotoxic inconclusive, NPC1 prom act 3.2µM, ELG1 DNA repair inconclusive
O=C(Nc1nc2ccccc2s1)C1c2ccccc2Oc2ccccc21	none
Cc1cccc(CN2C(=O)N/C(=C/c3cc(C)n(-c4ccccn4)c3C)C2=O)c1	FLuc modulator inconclusive, ELG1 DNA repair inconclusive
Cc1coc2cc3oc(=O)c(CCC(=O)N4CCCCC4)c(C)c3cc12	none (no result: Rab9 prom act, ELG1 genotoxic, NPC1 prom act, ELG1 DNA repair)
O=C(C1CCC1)N1CCc2cc(S(=O)(=O)NCc3ccc(F)cc3)ccc21	none (no result: Rab9 prom act, ELG1 genotoxic, NPC1 prom act, ELG1 DNA repair)
CCOc1ccc(CNC(=O)c2ccc3c(c2)nc2n3CCOC2)cc1	none (no result: Rab9 prom act, SMN2 splice up, ELG1 genotoxic, NPC1 prom act, ELG1 DNA repair)
CCCOc1ccc(NC(=O)C2CC(=O)N/C(=N/N=C(C)/C=C/c3ccc(N(C)C)cc3)S2)cc1 (stereo not drawn)	FLuc modulator 2.4µM, Rab9 prom act inconclusive, SMN2 splice up 13µM, NPC1 prom act inconclusive, ELG1 DNA repair inconclusive
C/C(Cl)=C\Cn1c(Nc2ccccc2)nc2c1c(=O)n(C)c(=O)n2C	ELG1 DNA repair 11.2µM
N/C(=N\OC(=O)COc1cc(Cl)c(Cl)cc1Cl)c1ccncc1	FLuc modulator 13µM, Rab9 prom act inconclusive, SMN2 splice up 14µM, ELG1 genotoxic 18µM, NPC1 prom act inconclusive, ELG1 DNA repair inconclusive
CC(C)CNC(=O)Nc1cc(C(=O)NCc2ccc(C(C)C)cc2)ccc1N1CCCC1	none (no result: Rab9 prom act, SMN2 splice up, ELG1 genotoxic, NPC1 prom act, ELG1 DNA repair)
c1ccc(-c2cc(-c3ccc(N4CCOCC4)cc3)nc3ccccc23)cc1	FLuc modulator 15.1µM, ELG1 DNA repair inconclusive
